The text below walks through data of PMC7862700, “An all-to-all approach to the identification of sequence-specific readers for epigenetic DNA modifications on cytosine”.

Common to all, as to assay: DAPPL (digital affinity profiling via proximity ligation, sequencing); 10 mM Tris-HCl pH 7.5, 50 mM NaCl, 1 mM DTT, 4% glycerol, room temperature, 30 min; GST-TFs on glutathione beads, 16-mer random dsDNA library, 0.1% formaldehyde crosslink after washing; high values mean tight binding
Test [1] deals with T1, FEV (Homo sapiens, UniProt Q99581 1-238).
T1 sequence: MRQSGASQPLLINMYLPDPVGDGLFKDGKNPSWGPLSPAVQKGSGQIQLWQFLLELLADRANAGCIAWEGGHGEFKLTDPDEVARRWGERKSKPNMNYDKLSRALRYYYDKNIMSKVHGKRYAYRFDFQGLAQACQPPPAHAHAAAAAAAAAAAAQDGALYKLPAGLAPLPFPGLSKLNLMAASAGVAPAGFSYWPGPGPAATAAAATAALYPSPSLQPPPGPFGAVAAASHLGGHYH
The note with it: protein: recombinant; tags: N-terminal GST; dsDNA, one strand shown. The essentials:
(§1)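 Beads coated with glutathione captured GST-fused human transcription factors that had been expressed in yeast, and the factors were then given DNA barcodes and pooled with a tag-only sample. The pools were incubated with 200 nmole of a random double-stranded 16-mer DNA library in Tris/NaCl/DTT/glycerol buffer for 30 min at room temperature, washed, crosslinked with 0.1% formaldehyde and proximity-ligated with BsaI/T4 ligase at 37 °C for 1 h. PCR amplification and Illumina NextSeq500 sequencing came last. Binding signal is each hexamer's read frequency for a factor divided by its frequency for the tag-only sample.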

Test [2] concerns the target ETV5 (Homo sapiens, UniProt P41161 1-510). The note with it: protein: recombinant; tags: N-terminal GST; dsDNA, one strand shown. In outline: as §1
The target in test [3] is HSF1 (Homo sapiens, UniProt Q00613 1-529). The note with it: protein: recombinant; tags: N-terminal GST; chain copies: 3; dsDNA, one strand shown. In outline: as §1
Test [4] has as its target T2, SPIC (Homo sapiens, UniProt Q8N5J4 1-248).
T2 sequence: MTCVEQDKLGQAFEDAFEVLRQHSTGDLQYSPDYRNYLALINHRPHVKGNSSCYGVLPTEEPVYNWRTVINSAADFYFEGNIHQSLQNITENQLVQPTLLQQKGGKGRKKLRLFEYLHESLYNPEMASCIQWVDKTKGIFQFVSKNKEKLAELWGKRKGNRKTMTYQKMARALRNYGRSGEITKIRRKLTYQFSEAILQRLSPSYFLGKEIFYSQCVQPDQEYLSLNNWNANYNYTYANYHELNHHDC
The note with it: protein: recombinant; tags: N-terminal GST; dsDNA, one strand shown. In outline: as §1

In test [5] the target is ELF4 (Homo sapiens, UniProt Q99607 1-663). The settings on record: protein: recombinant; tags: N-terminal GST; dsDNA, one strand shown. The essentials: as §1
The target in test [6] is T3, ELK4 (Homo sapiens, UniProt P28324-2 1-405).
T3 sequence: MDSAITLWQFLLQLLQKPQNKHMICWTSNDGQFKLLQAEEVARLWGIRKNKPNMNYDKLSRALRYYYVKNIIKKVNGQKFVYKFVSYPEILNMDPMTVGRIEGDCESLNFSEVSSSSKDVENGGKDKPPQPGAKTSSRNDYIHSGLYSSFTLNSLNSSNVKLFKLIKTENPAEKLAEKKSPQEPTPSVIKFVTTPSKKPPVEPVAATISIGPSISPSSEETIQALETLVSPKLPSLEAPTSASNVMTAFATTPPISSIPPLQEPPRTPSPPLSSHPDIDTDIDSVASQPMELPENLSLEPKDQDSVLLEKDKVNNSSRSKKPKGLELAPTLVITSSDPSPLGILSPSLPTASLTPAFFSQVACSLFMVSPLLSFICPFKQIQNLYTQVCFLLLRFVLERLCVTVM
The note with it: protein: recombinant; tags: N-terminal GST; dsDNA, one strand shown. In outline:
as §1

The target of test [7] is T4, ETV2 (Homo sapiens, UniProt O00321 1-342).
T4 sequence: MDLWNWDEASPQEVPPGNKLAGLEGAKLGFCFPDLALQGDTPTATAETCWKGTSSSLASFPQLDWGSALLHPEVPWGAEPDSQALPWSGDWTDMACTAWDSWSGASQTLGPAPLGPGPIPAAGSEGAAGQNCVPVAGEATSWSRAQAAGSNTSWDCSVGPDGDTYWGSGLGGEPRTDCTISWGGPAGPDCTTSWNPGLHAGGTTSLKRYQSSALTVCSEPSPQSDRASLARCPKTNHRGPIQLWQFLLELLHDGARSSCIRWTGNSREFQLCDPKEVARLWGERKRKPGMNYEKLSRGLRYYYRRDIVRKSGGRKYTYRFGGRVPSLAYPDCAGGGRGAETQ
The settings on record: protein: recombinant; tags: N-terminal GST; dsDNA, one strand shown. The essentials: as §1

Test [8] deals with T5, ELF3 (Homo sapiens, UniProt P78545 1-371).
T5 sequence: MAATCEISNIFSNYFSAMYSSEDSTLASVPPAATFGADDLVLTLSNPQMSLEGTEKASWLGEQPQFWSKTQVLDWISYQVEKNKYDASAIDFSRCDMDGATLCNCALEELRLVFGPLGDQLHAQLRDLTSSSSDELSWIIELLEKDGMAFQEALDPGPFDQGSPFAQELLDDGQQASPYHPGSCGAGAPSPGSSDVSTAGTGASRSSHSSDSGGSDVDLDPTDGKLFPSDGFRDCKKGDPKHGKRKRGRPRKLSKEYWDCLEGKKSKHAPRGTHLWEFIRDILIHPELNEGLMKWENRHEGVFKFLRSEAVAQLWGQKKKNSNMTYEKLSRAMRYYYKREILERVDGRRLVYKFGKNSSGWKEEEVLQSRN
The note with it: protein: recombinant; tags: N-terminal GST; dsDNA, one strand shown. The essentials:
as §1

For test [9], the target named is CRX (Homo sapiens, UniProt O43186 1-299). The note with it: protein: recombinant; tags: N-terminal GST; dsDNA, one strand shown. In outline:
as §1

Test [10] addresses ETV1 (Homo sapiens, UniProt P50549 1-477). The settings on record: protein: recombinant; tags: N-terminal GST; dsDNA, one strand shown. In outline:
as §1

Test [11] has as its target T6, ERF (Homo sapiens, UniProt P50548 1-548).
T6 sequence: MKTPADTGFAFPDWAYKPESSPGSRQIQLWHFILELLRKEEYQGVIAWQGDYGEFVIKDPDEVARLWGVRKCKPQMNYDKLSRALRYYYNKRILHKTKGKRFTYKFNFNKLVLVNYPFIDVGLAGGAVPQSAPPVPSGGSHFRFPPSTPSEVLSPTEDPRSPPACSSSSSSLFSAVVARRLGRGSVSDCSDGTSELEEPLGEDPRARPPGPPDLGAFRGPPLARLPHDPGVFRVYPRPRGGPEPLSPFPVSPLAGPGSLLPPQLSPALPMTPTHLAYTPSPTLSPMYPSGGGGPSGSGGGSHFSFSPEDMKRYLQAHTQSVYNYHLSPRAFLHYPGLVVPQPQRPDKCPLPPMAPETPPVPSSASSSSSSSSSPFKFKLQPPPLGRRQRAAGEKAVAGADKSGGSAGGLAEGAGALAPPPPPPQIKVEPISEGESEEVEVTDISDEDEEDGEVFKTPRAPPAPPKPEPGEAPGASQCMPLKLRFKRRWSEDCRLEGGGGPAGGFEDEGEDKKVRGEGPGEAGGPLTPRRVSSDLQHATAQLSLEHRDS
The note with it: protein: recombinant; tags: N-terminal GST; dsDNA, one strand shown. The essentials:
as §1

The target in test [12] is T7, ETV3L (Homo sapiens, UniProt Q6ZN32 1-361).
T7 sequence: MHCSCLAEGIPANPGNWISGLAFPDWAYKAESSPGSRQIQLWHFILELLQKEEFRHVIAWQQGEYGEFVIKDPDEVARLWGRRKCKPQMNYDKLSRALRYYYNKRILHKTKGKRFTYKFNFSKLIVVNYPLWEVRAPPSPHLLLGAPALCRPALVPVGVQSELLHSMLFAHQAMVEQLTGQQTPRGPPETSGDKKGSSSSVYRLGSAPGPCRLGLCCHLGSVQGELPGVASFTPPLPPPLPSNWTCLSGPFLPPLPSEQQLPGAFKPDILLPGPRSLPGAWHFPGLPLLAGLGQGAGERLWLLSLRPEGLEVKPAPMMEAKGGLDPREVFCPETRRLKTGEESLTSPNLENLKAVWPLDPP
The note with it: protein: recombinant; tags: N-terminal GST; dsDNA, one strand shown. The essentials:
as §1

The target of test [13] is T8, ETS2 (Homo sapiens, UniProt P15036 1-469).
T8 sequence: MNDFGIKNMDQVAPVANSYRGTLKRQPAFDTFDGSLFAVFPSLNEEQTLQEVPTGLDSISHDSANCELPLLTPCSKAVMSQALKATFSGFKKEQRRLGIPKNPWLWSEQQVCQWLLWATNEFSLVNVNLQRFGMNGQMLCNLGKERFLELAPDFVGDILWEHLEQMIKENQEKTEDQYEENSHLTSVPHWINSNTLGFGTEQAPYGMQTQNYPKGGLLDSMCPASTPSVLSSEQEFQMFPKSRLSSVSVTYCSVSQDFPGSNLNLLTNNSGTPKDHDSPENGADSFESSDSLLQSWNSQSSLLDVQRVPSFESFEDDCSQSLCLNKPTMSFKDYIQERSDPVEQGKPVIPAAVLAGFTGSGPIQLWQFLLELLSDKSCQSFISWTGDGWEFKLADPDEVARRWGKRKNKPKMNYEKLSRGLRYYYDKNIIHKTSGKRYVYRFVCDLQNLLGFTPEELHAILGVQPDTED
The note with it: protein: recombinant; tags: N-terminal GST; dsDNA, one strand shown. The essentials: as §1

In test [14] the target is T9, SPDEF (Homo sapiens, UniProt O95238 1-335).
T9 sequence: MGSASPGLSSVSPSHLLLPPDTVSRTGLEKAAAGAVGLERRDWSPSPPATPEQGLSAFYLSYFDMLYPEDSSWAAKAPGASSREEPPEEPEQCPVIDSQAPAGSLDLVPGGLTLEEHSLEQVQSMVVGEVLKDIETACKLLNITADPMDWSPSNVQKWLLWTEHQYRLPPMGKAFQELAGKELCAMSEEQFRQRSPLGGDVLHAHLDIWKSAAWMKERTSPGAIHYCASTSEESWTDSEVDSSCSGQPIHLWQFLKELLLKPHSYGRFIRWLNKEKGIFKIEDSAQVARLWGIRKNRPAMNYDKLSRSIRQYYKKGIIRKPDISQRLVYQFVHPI
The note with it: protein: recombinant; tags: N-terminal GST; dsDNA, one strand shown. The essentials:
as §1

The target in test [15] is T10, ETV7 (Homo sapiens, UniProt Q9Y603 1-341).
T10 sequence: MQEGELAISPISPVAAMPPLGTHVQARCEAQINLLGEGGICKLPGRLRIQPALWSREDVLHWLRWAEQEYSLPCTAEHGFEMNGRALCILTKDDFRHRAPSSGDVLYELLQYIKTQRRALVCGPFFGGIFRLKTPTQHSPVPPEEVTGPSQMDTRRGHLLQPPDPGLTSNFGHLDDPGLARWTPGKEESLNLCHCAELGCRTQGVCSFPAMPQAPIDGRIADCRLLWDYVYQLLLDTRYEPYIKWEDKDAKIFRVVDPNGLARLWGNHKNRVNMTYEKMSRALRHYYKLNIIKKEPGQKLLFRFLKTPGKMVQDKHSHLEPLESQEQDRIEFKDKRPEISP
The settings on record: protein: recombinant; tags: N-terminal GST; dsDNA, one strand shown. In outline: as §1

Test [16] has as its target T11, ELF5 (Homo sapiens, UniProt Q9UKW6-2 1-255).
T11 sequence: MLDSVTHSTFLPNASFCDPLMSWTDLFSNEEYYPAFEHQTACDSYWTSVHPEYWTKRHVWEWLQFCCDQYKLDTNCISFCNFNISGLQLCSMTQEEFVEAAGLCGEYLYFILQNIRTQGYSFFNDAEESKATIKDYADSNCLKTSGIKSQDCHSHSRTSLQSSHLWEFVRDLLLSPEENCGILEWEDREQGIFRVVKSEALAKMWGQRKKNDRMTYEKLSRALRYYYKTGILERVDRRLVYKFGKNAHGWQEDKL
The note with it: protein: recombinant; tags: N-terminal GST; dsDNA, one strand shown. The essentials: as §1

The target of test [17] is T12, ETV3 (Homo sapiens, UniProt P41162-2 1-143).
T12 sequence: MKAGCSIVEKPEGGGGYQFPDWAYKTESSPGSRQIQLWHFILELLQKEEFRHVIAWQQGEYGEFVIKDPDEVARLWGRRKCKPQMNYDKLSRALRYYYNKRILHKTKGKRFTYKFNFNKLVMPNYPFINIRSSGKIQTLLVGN
The settings on record: protein: recombinant; tags: N-terminal GST; dsDNA, one strand shown. In outline: as §1

Test [18] concerns the target ETV6 (Homo sapiens, UniProt P41212 1-452). The note with it: protein: recombinant; tags: N-terminal GST; dsDNA, one strand shown. In outline: as §1

Chain of ETV5 (P41161 whole entry): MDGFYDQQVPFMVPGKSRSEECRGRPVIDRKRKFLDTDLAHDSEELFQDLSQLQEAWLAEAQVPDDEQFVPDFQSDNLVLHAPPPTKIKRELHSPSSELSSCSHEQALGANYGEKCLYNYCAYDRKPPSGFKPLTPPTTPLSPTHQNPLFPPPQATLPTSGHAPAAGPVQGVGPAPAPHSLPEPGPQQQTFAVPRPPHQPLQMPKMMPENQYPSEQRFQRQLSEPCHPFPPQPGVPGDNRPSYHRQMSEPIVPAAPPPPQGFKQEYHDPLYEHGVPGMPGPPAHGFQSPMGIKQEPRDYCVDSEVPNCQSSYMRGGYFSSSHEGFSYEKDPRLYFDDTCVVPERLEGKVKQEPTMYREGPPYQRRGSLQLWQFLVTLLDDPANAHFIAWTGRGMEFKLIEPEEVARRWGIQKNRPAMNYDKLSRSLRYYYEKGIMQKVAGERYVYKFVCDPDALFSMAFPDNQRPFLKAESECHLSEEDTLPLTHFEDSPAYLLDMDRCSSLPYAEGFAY
Chain of ETV1 (P50549 whole entry): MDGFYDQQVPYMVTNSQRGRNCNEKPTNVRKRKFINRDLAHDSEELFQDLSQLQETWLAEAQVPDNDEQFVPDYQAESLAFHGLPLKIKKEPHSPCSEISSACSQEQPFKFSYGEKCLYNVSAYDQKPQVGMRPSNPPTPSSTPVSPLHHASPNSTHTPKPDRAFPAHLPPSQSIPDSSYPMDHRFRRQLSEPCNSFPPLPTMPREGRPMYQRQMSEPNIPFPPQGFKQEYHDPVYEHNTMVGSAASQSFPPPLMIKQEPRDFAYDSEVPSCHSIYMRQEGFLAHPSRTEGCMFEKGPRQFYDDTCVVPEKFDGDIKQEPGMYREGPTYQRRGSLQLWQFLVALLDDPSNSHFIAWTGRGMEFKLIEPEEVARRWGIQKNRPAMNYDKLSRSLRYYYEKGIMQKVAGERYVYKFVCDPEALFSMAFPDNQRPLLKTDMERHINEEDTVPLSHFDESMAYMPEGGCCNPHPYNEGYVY
Chain of ELF4 (Q99607 whole entry): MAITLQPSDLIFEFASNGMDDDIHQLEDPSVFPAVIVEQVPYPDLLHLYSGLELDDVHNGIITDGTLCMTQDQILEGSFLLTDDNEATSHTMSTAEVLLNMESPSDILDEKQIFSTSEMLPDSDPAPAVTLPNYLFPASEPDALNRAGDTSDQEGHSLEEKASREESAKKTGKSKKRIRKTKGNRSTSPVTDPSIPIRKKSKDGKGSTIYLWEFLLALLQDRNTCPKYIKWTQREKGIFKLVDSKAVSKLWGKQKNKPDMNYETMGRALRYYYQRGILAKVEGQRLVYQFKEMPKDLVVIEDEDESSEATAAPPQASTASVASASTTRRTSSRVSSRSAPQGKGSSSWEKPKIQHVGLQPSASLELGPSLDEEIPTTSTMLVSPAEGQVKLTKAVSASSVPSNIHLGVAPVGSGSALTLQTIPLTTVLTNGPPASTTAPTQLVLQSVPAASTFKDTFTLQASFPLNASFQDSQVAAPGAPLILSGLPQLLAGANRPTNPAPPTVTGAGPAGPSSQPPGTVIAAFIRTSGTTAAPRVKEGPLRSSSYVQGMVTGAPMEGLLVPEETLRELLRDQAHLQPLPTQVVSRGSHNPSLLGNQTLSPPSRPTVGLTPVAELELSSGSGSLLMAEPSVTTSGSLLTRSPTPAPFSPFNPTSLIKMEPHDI
Chain of CRX (O43186 whole entry): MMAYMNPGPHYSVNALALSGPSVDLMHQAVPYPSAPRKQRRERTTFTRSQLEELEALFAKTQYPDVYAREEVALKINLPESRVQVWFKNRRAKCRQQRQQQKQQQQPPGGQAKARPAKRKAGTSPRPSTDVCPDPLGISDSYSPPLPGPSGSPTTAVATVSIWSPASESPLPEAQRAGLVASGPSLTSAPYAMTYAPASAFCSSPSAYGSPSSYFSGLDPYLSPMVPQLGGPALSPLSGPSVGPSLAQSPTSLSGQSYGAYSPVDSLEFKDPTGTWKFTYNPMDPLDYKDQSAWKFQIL
Chain of HSF1 (Q00613 whole entry): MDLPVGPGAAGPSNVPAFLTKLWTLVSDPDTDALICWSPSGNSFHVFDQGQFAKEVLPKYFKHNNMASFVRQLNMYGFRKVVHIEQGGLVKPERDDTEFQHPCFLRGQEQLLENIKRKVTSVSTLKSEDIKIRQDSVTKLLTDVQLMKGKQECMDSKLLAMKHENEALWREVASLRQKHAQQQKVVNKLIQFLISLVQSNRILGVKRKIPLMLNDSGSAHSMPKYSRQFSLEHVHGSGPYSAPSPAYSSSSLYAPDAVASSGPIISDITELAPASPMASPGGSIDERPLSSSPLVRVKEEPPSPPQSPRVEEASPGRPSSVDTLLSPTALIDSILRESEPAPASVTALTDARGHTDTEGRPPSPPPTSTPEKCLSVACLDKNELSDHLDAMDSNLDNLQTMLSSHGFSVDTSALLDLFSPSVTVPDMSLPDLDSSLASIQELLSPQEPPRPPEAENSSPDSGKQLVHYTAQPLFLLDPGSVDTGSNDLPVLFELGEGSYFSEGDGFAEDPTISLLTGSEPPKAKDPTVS
Chain of ETV6 (P41212 whole entry): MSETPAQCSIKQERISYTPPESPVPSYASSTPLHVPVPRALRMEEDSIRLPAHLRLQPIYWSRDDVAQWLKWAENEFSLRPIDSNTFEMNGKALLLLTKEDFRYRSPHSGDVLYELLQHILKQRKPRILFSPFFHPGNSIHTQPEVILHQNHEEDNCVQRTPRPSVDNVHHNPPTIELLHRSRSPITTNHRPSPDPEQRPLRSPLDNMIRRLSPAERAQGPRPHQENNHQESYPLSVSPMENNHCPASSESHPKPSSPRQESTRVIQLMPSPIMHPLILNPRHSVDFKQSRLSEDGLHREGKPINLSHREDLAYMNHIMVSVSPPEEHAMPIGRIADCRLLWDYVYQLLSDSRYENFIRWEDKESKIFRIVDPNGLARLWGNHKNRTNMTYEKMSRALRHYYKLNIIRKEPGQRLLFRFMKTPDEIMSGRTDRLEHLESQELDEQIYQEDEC

Turning to AACCCC, the binding signal was 1.24 fold enrichment (6-mer frequency, TF over GST control) in [1]; 1.14 fold enrichment (6-mer frequency, TF over GST control) in test [2]; 1.03 fold enrichment (6-mer frequency, TF over GST control) in test [3]; 1.33 fold enrichment (6-mer frequency, TF over GST control) in test [4]; 1.29 fold enrichment (6-mer frequency, TF over GST control) in test [5]; 1.36 fold enrichment (6-mer frequency, TF over GST control) in [6]. The binding signal in [7] is 1.18 fold enrichment (6-mer frequency, TF over GST control); in [8], 1.22 fold enrichment (6-mer frequency, TF over GST control); in test [9], 1.21 fold enrichment (6-mer frequency, TF over GST control); in test [10] it was 1.08 fold enrichment (6-mer frequency, TF over GST control); in test [11], 1.03 fold enrichment (6-mer frequency, TF over GST control); in test [12], 1.18 fold enrichment (6-mer frequency, TF over GST control). Also, the binding signal was 1.21 fold enrichment (6-mer frequency, TF over GST control) in test [13]; 1.14 fold enrichment (6-mer frequency, TF over GST control) in [14]; 1.11 fold enrichment (6-mer frequency, TF over GST control) in [15]; 1.13 fold enrichment (6-mer frequency, TF over GST control) in [16]; 1.07 fold enrichment (6-mer frequency, TF over GST control) in test [17]; 1.18 fold enrichment (6-mer frequency, TF over GST control) in test [18].
